# Source: PubChem BioAssay
# The sample as a whole holds a higher share of hits than the screen did.
# Pf Dd2 inh: qHTS Primary assay for Inhibitors of Plasmodium falciparum Dd2 growth in vitro | 120,000 tested, 4.3% active | P. falciparum Dd2 growth, SYBR Green, 72 h | Potency, µM (top dose mostly 28.9 µM), inactives show top-dose activity, negative = inhibition, hits mostly inhibitors; active = well fitted inhibition curve with a large enough effect;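 also: plate controls were DMSO vehicle for no effect and reference drug for full effect; nearly all actives have a fitted effect of over 65% in size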
#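 Infected erythrocytes (Dd2, 0.3% parasitemia, 2.5% hematocrit final) are added to compound in RPMI-1640/Albumax II medium, grown 72 h at 37C in low oxygen, then lysed with saponin/Triton-X containing SYBR Green and read by fluorescence.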
# Starred values were filed as active, the others as inactive; i = inactive; [ ] = remark or other dose. Potency is read from the fitted curve at half-maximal effect.
SMILES,Pf Dd2 inh
Cc1noc(C2CC3(CCN(C(=O)C4CC4)CC3)CN2C)n1 (stereo not drawn),-7.2%
N#Cc1ccc(S(=O)(=O)N2CCC3(CC2)CC2C(=O)NCCN2C3)cc1 (stereo not drawn),8.3%
Cc1cccc(CN2C(=O)c3ccccc3S(=O)(=O)c3ccc(C(=O)N4CCCC4)cc32)c1,i
COc1ccc(NC(=O)c2ccc3c(c2)C(O)CCCCCN3C)cn1 (stereo not drawn),-40.2%
Cc1ccc(C)c(CN2C(=O)c3ccccc3S(=O)(=O)c3ccc(C(=O)NCCCN4CCCC(C)C4)cc32)c1 (stereo not drawn),3.98µM*
Cc1ccc(C)c(S(=O)(=O)c2nnn3c2nc(N2CCCCC2)c2ccccc23)c1,12.6µM*
CC(C)NC(=O)C[C@@H]1O[C@H](CNS(C)(=O)=O)[C@@H](O)[C@H]1O,32.7%[44.1 µM]
Cc1ccccc1CCC1CCCN(S(C)(=O)=O)C1 (stereo not drawn),-19.4%
COc1ccc(Cl)cc1NC(=O)Cn1ccn2nc(-c3ccc(F)cc3)c(CO)c2c1=O,17.7%
Cc1cc(=O)c(C(=O)N2CCCn3nc(CO)cc3C2)cn1C,-11.3%
Cc1nnc(-c2cc(C(=O)NCc3ccco3)ccn2)n1Cc1cccnc1,-13.8%[44.1 µM]
Cc1nnc(-c2cc(-c3ccnn3C)ccn2)n1-c1ccccc1,-2.3%[44.1 µM]
COc1ccccc1CNC(=O)c1ccc(CSc2nc3ccncc3n2Cc2ccccc2C)cc1,7.08µM*
COc1cccc(NC(=O)CSc2nc3c([nH]c4ccccc43)c(=O)n2-c2cc(C)cc(C)c2)c1,8.91µM*
Brc1ccc(-c2nc3ccccn3c2Nc2ccc3c(c2)OCCO3)o1,12.6µM*
CN1CCC2(C1)CN(Cc1ccccc1)c1ccc(C(=O)NCc3cccs3)cc12 (stereo not drawn),7.08µM*
Cn1ccc2c(C(=O)NCCC(N)=O)nc(-c3ccccc3)cc21,5.8%[44.1 µM]
Cc1nc(CCNc2nc(-c3ccccn3)nc3c2c(C)nn3C)no1,i
Cc1nc2n(c1C(=O)NCCc1ccccc1)CCC(Nc1cccnc1)C2 (stereo not drawn),i
COc1ccc(NC(=O)CSc2nc3ccccc3n2CC(=O)Nc2cccc(C)c2C)cc1,2.1%
CNC(=O)Nc1ccc(C2(C(=O)N3CCN(c4ccc(Cl)cc4)CC3)CCC2)cc1,i
CCOC(=O)c1c(Nc2ccc(F)cc2)nnc(-c2ccccc2)c1-c1ccccc1,-29.3%
CC(=O)N1CCC2(CC1)CN(C(=O)CN(C)C)Cc1ccccc1O2,43.1%
CCN(Cc1ccccc1)C(=O)[C@@H]1CCC(=O)N[C@@H]1COC,5.0%
CCC(=O)N(C1CCOCC1)C1CCN(S(=O)(=O)c2cc(C)ccc2C)CC1,-17.0%
SMILES,Pf Dd2 inh
CCC(=O)N1CCc2cc(Br)cc(S(=O)(=O)CCC(=O)Nc3cccc(CC)c3)c21,i
O=C1CCN(C(=O)c2ccccc2)CCCC(C(=O)NCCCn2cccn2)CCN1 (stereo not drawn),1.1%
CCc1noc(-c2cn(C3CCN(C(=O)c4cccs4)C3)nn2)n1 (stereo not drawn),i
COc1cc(C)ccc1OCCSc1nc(-c2cccc(C)c2)nc2cc(=O)[nH]n12,-1.1%
CCN(C(=O)CSc1nc2ncccc2[nH]1)c1ccc(C(C)C)cc1,-23.6%
COCCC(=O)N1CCCCCCN(C)C(=O)[C@@H]2CCC[C@@H]21,-14.9%
CCOC(=O)c1nc(Nc2ccc(Cl)cc2)c2c(C)noc2n1,16.7%
O=C(CC1CCCN(c2cnn(CC3CC3)c(=O)c2)C1)NCc1cc(F)ccc1F (stereo not drawn),i
Cc1ccc(-c2cnc([C@@H]3COCCN3CC3CC3)[nH]2)cc1,i
O=C(Cc1ccc2c(c1)OCO2)N(Cc1ccncc1)Cc1cccc(OCCc2ccc(F)cc2)c1,11.2µM*
COCCC(=O)N1CCC(N2C(=O)C(OCC3CC3)C23CCOCC3)CC1 (stereo not drawn),-1.1%
Cc1ccc(-c2cccc(CN)c2)c(C)c1,14.1µM*
CCc1noc(-c2cn(C3CCN(C(=O)c4ccc[nH]4)CC3)nn2)n1,i
O=C1Nc2ccccc2C12CCN(Cc1cccnc1)C2 (stereo not drawn),-21.1%[44.1 µM]
CC1=C[C@@H](CN2CCN(CCO)CC2)[C@H](C(C)C)C[C@H]1Cc1nnc(C)o1,i
CCCOc1ccc(CN2C[C@@H]3C(=O)N(C)C(=O)[C@@H]3C2)cc1OC,20.5%
COc1ccccc1-c1[nH]nc2ncc(C(=O)N(C)c3ccccc3)nc12,-22.4%[44.1 µM]
Cc1ccccc1Nc1c(-c2ccsc2)nc2c(C)cccn12,i
Cc1nc2c(c(-c3ccc(O)cc3)n1)CN(Cc1ccc(F)cc1)CCC2,i
COC[C@H]1NC(=O)CC[C@H]1C(=O)Nc1cccc(OC)c1,-13.9%
CCN(CCn1cccn1)C(=O)c1csc2nc(-c3cccc(F)c3)cn12,-7.3%
O=C(NCCC1=CCCCC1)c1cc2n(n1)CC(c1ccc(Cl)cc1)OC2 (stereo not drawn),-24.9%
COc1cccc(Nc2ncc3c(n2)C(C)(C(=O)NCCN2CCOCC2)CC3)c1 (stereo not drawn),i
COc1ccc(S(=O)(=O)c2cn(Cc3ccccc3)c3cc(F)c(F)cc3c2=O)cc1,-24.3%
COc1cccc(-c2cc(-c3c(C)noc3C)c3cncn3c2)c1,5.62µM*
SMILES,Pf Dd2 inh
Cc1nccn1CCN(C)C(C(=O)O)c1ccc(C(C)(C)C)cc1 (stereo not drawn),-6.5%
CN(C)c1cccc(NC(=O)Cc2c[nH]c3ncc(-c4cccnc4)cc23)c1,i
O=C(C[C@@H]1CCNC[C@@H]1Cc1cc(-c2ccccc2)on1)N1CCC(n2c(=O)[nH]c3ccccc32)CC1,-16.4%
CCC1Oc2ccc(NC(=O)Nc3cccc(OC)c3)cc2CN(Cc2ccc3c(c2)OCO3)C1=O (stereo not drawn),i
Cc1cccc(CC(=O)N2CCCN(c3cc(-c4ccc(Br)cc4)[nH]n3)CC2)c1,i
CN1CCCC2(C1)CN(Cc1cccnc1)c1ccc(C(=O)NCc3cccs3)cc12 (stereo not drawn),-7.6%[44.1 µM]
CC1CCN(CCCNC(=O)CN2C(=O)CSc3ccc(S(=O)(=O)N4CCOCC4)cc32)CC1,5.6%
CC(C)NC[C@H]1O[C@@H]2C[C@@H](CC(=O)NC(C)C)O[C@@H]2[C@@H]1O,11.7%[44.1 µM]
OC1(CN2CCN(c3ccc(F)c(Cl)c3)CC2)CCCNC1 (stereo not drawn),7.94µM*
CC1(c2ccccc2)N(Cc2cccnc2)C(=O)OC12CCN(Cc1ccc3c(c1)CCO3)CC2 (stereo not drawn),-23.9%
COc1ccccc1-c1nnc([C@H]2CCN(Cc3ncc[nH]3)C2)o1,i
O=C(NCC(c1cccnc1)N1CCN(Cc2ccccc2)CC1)C(=O)Nc1cccc(Cl)c1 (stereo not drawn),3.98µM*
COC(=O)c1ccc2nc(C[C@@H]3C[C@@H](C(C)C)[C@H](CNCc4ccccc4F)C=C3C)[nH]c2c1,4.47µM*
COc1ccc(-c2ccnc(N[C@H]3CO[C@H]4[C@@H]3OC[C@H]4OC(=O)Nc3ccc(C(C)(C)C)cc3)n2)cc1,i
